In all, about 2,500 compounds went through this assay and about 1,100 (44%) were called active. So high a share suggests a set chosen from earlier hits. The list shows a part of the results. A number with no mark means an inactive call.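 How the source made its calls: active means inhibition above 50% at 4 µM in the single-point screen; inactive means inhibition of 50% or less.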
Experiment: blockers of TNF-a NF-kB luciferase induction – cell-based, HEK293T NF-kB-Luc, luminescence, selectivity assay for NOD1/NOD2 signaling inhibitor project, primary screen (AID 1852)
Conditions: TNF-a induced, 14 h, at 4 µM, hits give high values

| Compound | inhibition |
| --- | --- |
| COc1ccccc1-c1cc(C(F)(F)F)nc(S(=O)(=O)CCCC(=O)Nc2cccnc2Cl)n1 | 37.1% |
| COc1ccc(-c2cnc(N)nc2-c2ccc(OC)cc2O)cc1 | 70.5% (active) |
| O=C(Cc1ccc(Cl)cc1)c1c[nH]c(C(=O)NCc2cccnc2)c1 | 90.1% (active) |
| CC[n+]1c(/C=C2\Sc3ccccc3N2C)ccc2cccc(C)c21 | 70.3% (active) |
| COc1ccc(-c2n[nH]c(C)c2-c2ccc(OC)c(OC)c2)c(O)c1 | 28.7% |
| COc1ccc(NC(=O)CN2CCc3ccccc3C2)c([N+](=O)[O-])c1 | -10.5% |
| CCOc1ccccc1NC(=O)Nc1ccc(Cl)cc1 | -53% |
| CCn1cc(CN2CCCC(C(=O)c3ccc(-c4ccccc4)cc3)C2)cn1 (stereo not drawn) | 5.2% |
| O=C(c1cc(COc2cccc3cnccc23)on1)N1CCCC(CCCO)C1 (stereo not drawn) | 61.6% (active) |
| C/C(Cn1nnc([N+](=O)[O-])n1)=N\NC(=O)c1ccc(Cl)c(Cl)c1 | 31.3% |
| CCOC(=O)c1c(C)nc2sc3c(=O)n(-c4ccc(C(C)=O)cc4)nnc3c2c1-c1ccc(OC)cc1 | 5.1% |
| CCOc1ccccc1NC(=O)CSc1nc2nc(-c3cccs3)cc(C(F)(F)F)c2c(=O)[nH]1 | 74.5% (active) |
| Cn1cnnc1Sc1ccc(/C=C/C(=O)c2ccc(O)cc2)cc1[N+](=O)[O-] | 6.7% |
| CN1CCN(c2ccc(C(CC(N)=O)NC(=O)c3ccccc3)cc2[N+](=O)[O-])CC1 (stereo not drawn) | 10.7% |
| Cc1ccc(S(=O)(=O)Nc2cc(C(C(=O)OC(C)C)C(=O)C(F)(F)F)c(O)c3ccccc23)c(C)c1 (stereo not drawn) | 72% (active) |
| COCCn1c(SCC(=O)N2CCc3ccccc3C2)nc2cc(Cl)ccc2c1=O | 13.3% |
| CCCCN(CC)S(=O)(=O)c1ccc(C(=O)Nc2nnc(-c3cccs3)o2)cc1 | 59.1% (active) |
| CC(=O)c1ccc(N2CCN(c3ccnc4cc(Cl)ccc34)CC2)cc1 | 45.2% |
| O=S(=O)(Nc1cccc(-c2cn3cccnc3n2)c1)c1ccc(-c2ccccc2)cc1 | 20.8% |
| CC(=O)c1c(C)[nH]c(C(=O)COC(=O)c2cccc(S(=O)(=O)N(C)c3ccccc3)c2)c1C | 84.9% (active) |

| Compound | inhibition |
| --- | --- |
| Cc1c(C(=O)N2CCN(c3ccc(F)cc3)CC2)sc2ncnc(N3CCN(c4ccccn4)CC3)c12 | 15.6% |
| COc1ccc(Nc2oc(COc3ccccc3OC)nc2C#N)cc1 | 77.8% (active) |
| CCOc1ccc(Nc2ncnc3ccc([N+](=O)[O-])cc23)cc1 | 63.8% (active) |
| CCc1ccn2cc(-c3ccc4c(c3)OCO4)nc2c1 | 23% |
| CC(C)Cc1ccc(S(=O)(=O)Nc2ccccn2)cc1 | 15.7% |
| CC1C/C(=C/c2ccccn2)C(=O)/C(=C/c2ccccn2)C1 (stereo not drawn) | 96.2% (active) |
| O=[N+]([O-])c1ccc(O)c(/C=N/Nc2nc3ccccc3[nH]2)c1 | 67.8% (active) |
| COc1ccc(Nc2nc(N)nc(CCl)n2)cc1 | 23.2% |
| Cc1sc2ncnc(Sc3nnnn3-c3ccc(Cl)cc3)c2c1C | 87% (active) |
| COCCN(Cc1ccccc1)C(=O)c1cc(-c2ccc(OC)c(OC)c2)nc2ccccc12 | 20% |
| C/C(Cl)=C\Cn1c(O)c(N=NC(N)=S)c2ccccc21 | 35.2% |
| CC(=O)NC(c1ccc2ccccc2c1)c1ccc2cccnc2c1O (stereo not drawn) | 75.2% (active) |
| CN(C)/C=C/C(=O)c1ccc2noc(-c3ccccc3)c2c1 | 30.4% |
| Cc1ccc(Nc2cc(C)nn2-c2nc(C)cc(=O)[nH]2)cc1 | 107% (active) |
| Cc1ccc(-c2nn(-c3ccccc3)cc2/C=N/NC(=O)c2ccc(Br)o2)cc1 | 95.5% (active) |
| Cc1ccc(-n2nc3c(=O)n(C(C)C(=O)NCCCc4ccccc4)nc(C)c3c2C)cc1 (stereo not drawn) | 53.9% (active) |
| COc1ccc(S(=O)(=O)c2c(O)cc(C)c(NS(=O)(=O)c3ccccc3)c2C)cc1 | 46.9% |
| O=C(Cn1ncc(Cl)c(Cl)c1=O)c1ccc(Cl)cc1 | 75.4% (active) |
| CN1C(=O)C(C)(C)c2cc(S(=O)(=O)N3CCN(c4ccccc4)CC3)ccc21 | 16% |
| O=C(N/N=C/c1cc(Cl)c(O)c(Cl)c1)c1cc2c(ccc3ccccc32)o1 | 42.9% |

| Compound | inhibition |
| --- | --- |
| CC(=O)N(Cc1ccc(F)cc1)C1=C(NCCc2ccccc2)C(=O)c2ccccc2C1=O | 102% (active) |
| O=c1c2c(nc3c(-c4ccc(Cl)cc4)c[nH]n13)CCC2 | 102% (active) |
| O=C(Nc1ccc(N2CCN(C(=O)c3ccccc3)CC2)c(Cl)c1)c1ccc(Br)o1 | 67.5% (active) |
| O=C(CN1CCOCC1)Nc1nc(-c2ccc3c(c2)CCN3S(=O)(=O)c2ccccc2)cs1 | -1% |
| CCOC(=O)c1c(C)[nH]c(C(=O)OCC(=O)N2CCN(S(=O)(=O)c3ccccc3)CC2)c1C | 0% |
| COc1cccc(N2CCN(c3ncnc4c3[nH]c3ccccc34)CC2C)c1 (stereo not drawn) | 106% (active) |
| O=C(Nc1ccccc1C(=O)O)c1cccc(NS(=O)(=O)c2ccc(Br)cc2)c1 | 55.5% (active) |
| Cc1ccc(C(=O)Nc2ncc([N+](=O)[O-])s2)cc1 | 3.8% |
| O=C(COc1ccc(Br)cc1)Nc1ccc(Cc2ccncc2)cc1 | 64.1% (active) |
| C=CC[n+]1ccc(/C=C2\C=Cc3cc(C)ccc3N2CC)c2ccccc21 | 84.9% (active) |
| C/C=C/Cn1c(SCc2ccc(C)cc2)nc2c1c(=O)[nH]c(=O)n2C | 18.9% |
| O=[N+]([O-])c1ccc(Oc2cccc(F)c2)c2ccncc12 | 42.3% |
| Cc1oc(-c2cc(F)ccc2F)nc1CN1CCN(c2ncnc3ccccc23)CC1 | 104% (active) |
| COc1cc(NC(=O)c2cc3ccccc3cc2O)c(OC)cc1Cl | 47.5% |
| O=C(Nc1nc(-c2ccc3c(c2)OCO3)cs1)c1ccncc1 | 34.9% |
| CC(Oc1ccc(Br)cc1)C(=O)Nc1nc(-c2ccccn2)cs1 (stereo not drawn) | 90.7% (active) |
| COc1ccc(/C=C2\CN(Cc3ccccc3)C/C(=C\c3ccc(OC)c(O)c3)C2=O)cc1O | 77.4% (active) |
| CC(C)c1ccc(/C=C(\c2nc3ccccc3[nH]2)S(=O)(=O)c2ccccc2)cc1 | 107% (active) |

— PubChem BioAssay AID1852 (Sanford-Burnham Center for Chemical Genomics, 2009)
